Reference: PubChem BioAssay (EPA / NIEHS)
Values joined by “and” are separate entries in the source; they are usually repeats but may differ in a detail not shown here. Equal values may be shown once. Active and inactive are the calls of the source. Rule for the calls: active = hit-call score of the fitted dose curve at least 0.9, where 1 is the maximum; inconclusive = response in the unintended direction; inactive = score below 0.9.

Each compound was assayed on DIO2 (gene 1734) (assay: CCTE_GLTED_hDIO2: CCTE's human Deiodinase 2 (DIO2) Inhibition Assay, Great Lakes Toxicology and Ecology Division (GLTED) Lab (AID 2284050)).
Method: CCTE_GLTED_hDIO2 is a cell-free, single-readout assay designed to test the inhibitory activity of chemicals toward human iodothyronine Deiodinase type 2 (DIO2) enzyme. Enzyme is incubated in presence of test chemical for 3 hours during which uninhibited enzyme liberates free iodide from substrate. Free iodide is measured in a second step using the Sandell-Kolthoff method.CCTE_GLTED_hDIO2 is the assay component measured from the CCTE_GLTED_hDIO2 assay. It is designed to make measurements of enzyme activity, a form of enzyme reporter, as detected with absorbance signals by spectrophotometry.Data from the assay component CCTE_GLTED_hDIO2 was analyzed into 1 assay endpoint. This assay endpoint, CCTE_GLTED_hDIO2, was analyzed in the positive analysis fitting direction relative to DMSO as the negative control and baseline of activity. Using a type of enzyme reporter, loss-of-signal activity can be used to understand changes in the enzymatic activity as they relate to the gene DIO2. Furthermore, this assay endpoint can be referred to as a primary readout, because the performed assay has only produced 1 assay endpoint. To generalize the intended target to other relatable targets, this assay endpoint is annotated to the 'deiodinase' intended target family, where the subfamily is 'deiodinase Type 2'.
Human deiodinase type 2 (hDIO2) assay, developed at Great Lakes Toxicology and Ecology Division (GLTED) within the EPA's Center for Computational Toxicology and Exposure (CCTE), is designed to test the chemicals' ability to inhibit DIO2. Assay is based on iodide release measured by the Sandell-Kolthoff method and is run in 96-well plate format with assay plates run in triplicate (n=3). The method used for the deiodinase assay was largely based on Renko et al. (2012, 2015). These works describe the utilization of the SK reaction to measure deiodinase-liberated iodide in a 96-well-plate format. The SK reaction is based on the reduction of the yellow-colored cerium IV to the non-colored cerium III by arsenic, with the rate of this reaction increased in the presence of iodide in a concentration-dependent manner (Sandell and Kolthoff, 1937). Iodinated test chemicals can interfere as competitive inhibitors, or if the stock chemical has contaminating free-iodide present. Other chemicals, e.g.: nitrite, iron, and thiocyanate can interfere with the Sandell-Kolthoff reaction (see Sandell and Kolthoff, 1937).

SMILES | AC50 | outcome
O=C1C2(Cl)C3(Cl)C4(Cl)C(Cl)(Cl)C5(Cl)C3(Cl)C1(Cl)C5(Cl)C24Cl (configuration not stated) | 28.3 µM (active) | 
CC12CC1(C)C(=O)N(c1cc(Cl)cc(Cl)c1)C2=O (configuration not stated) |  | inactive
CCC(C)(C)c1ccc(O)c(C(C)(C)CC)c1 | 79 µM (active) | 
CC(C)(c1ccc(OCC2CO2)cc1)c1ccc(OCC2CO2)cc1 (configuration not stated) | 3.76 µM (active) | 
Clc1ccc(COC(Cn2ccnc2)c2ccc(Cl)cc2Cl)cc1 (configuration not stated) | 95.2 µM (active) | 
CC(C)(c1ccccc1)c1ccc(O)c(C(C)(C)c2ccccc2)c1 | 91.9 µM (active) | 
C=CC(=O)OCCCCCC(C)C | 21.1 µM (active) | 
CCCCCCCCc1ccc(O)cc1 | 151 µM (active) | 
O=C(O)C(F)(F)C(F)(F)C(F)(F)C(F)(F)C(F)(F)C(F)(F)C(F)(F)C(F)(F)C(F)(F)C(F)(F)F | 50 µM (active) and 53.2 µM (active) | 
Cl/C=C\C[N+]12CN3CN(CN(C3)C1)C2 |  | inactive
CC(C)(C)CC(C)(C)c1ccc(O)cc1 | 105 µM (active) | 
O=C1C(Cl)=C(Cl)C(=O)c2ccccc21 | 26.8 µM (active) | 
